The test system of test [1] is XIP peptide (Xip251-270) binding. Nature of the test: small-molecule binders of XIP peptide, primary screen, biochemical, small-molecule microarray, fluorescence 635/667 nm, 0.1 µg/mL protein (AID 1182). To be noted: fluorescent protein binding, 635 nm, higher = more signal, called active from +8 up or from −8 down.
Test [2] deals with XIP peptide (Xip251-270). Put plainly: small-molecule binders of XIP peptide, primary screen, biochemical, small-molecule microarray, fluorescence 635/667 nm, 0.5 µg/mL protein (AID 1183). To be noted: small-molecule microarray binding, fluorescence 635 nm; higher = more signal.
Test [3] is described as follows: Plasmodium falciparum growth inhibition, primary screen, strain 3D7, DAPI fluorescence, 100 nL (AID 1184).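 Further: parasites grown inside human red blood cells in medium with human serum.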 To be noted: P. falciparum 3D7 growth, 3 d, higher = more signal.
The target of test [4] is Homeobox protein Hox-A13 (Mus musculus) (UniProt Q62424). Nature of the test: inhibitors of HoxA13-DNA binding, primary screen, biochemical, fluorescence polarization, labeled oligonucleotide (AID 1185). To be noted: 15 min, higher = more signal, called active from +8 up or from −8 down.
Homeobox protein Hox-A13 (Mus musculus), sequence (Q62424 whole entry, looked up): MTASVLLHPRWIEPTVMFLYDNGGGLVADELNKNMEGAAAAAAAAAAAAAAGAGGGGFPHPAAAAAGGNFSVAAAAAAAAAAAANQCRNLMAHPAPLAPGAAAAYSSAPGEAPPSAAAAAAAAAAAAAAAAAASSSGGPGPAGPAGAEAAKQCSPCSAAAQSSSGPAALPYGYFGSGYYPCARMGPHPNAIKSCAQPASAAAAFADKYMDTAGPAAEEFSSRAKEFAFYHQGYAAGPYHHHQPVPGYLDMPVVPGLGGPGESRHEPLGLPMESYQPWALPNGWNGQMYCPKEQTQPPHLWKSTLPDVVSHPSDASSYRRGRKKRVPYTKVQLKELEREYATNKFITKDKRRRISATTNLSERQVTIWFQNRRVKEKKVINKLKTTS
Test [5] can be described thus: inhibitors of hydroxyurea-induced Chk1 phosphorylation, primary screen, imaging, HeLa, phospho-Chk1 antibody, percent positive cells (AID 1186). To be noted: hydroxyurea-induced phospho-Chk1 immunofluorescence imaging, higher = more signal.
The nature of test [6]: inhibitors of hydroxyurea-induced Chk1 phosphorylation, primary screen, imaging, HeLa, phospho-Chk1 nuclear intensity (AID 1187). To be noted: hydroxyurea-induced phospho-Chk1 immunofluorescence imaging, higher = more signal.

Experimental findings from PubChem BioAssay are described below.

Each structure is given as a SMILES string. Active and inactive are the calls of the source. Unless noted, how the calls were made is not given here.

Consider `COc1ccccc1CN1C(=O)c2ccccc2[C@](Cc2ccccc2I)(C(=O)NCC(F)(F)F)[C@@H]1c1ccc(CO)cc1`, for which the figures for the composite z-score in test [1] and in test [2] were 0.931 (inactive) and 0.909, respectively. Moreover, the z-score in test [3] is -1.49; in test [4] it was -4.98 (inactive); in test [5] it was -0.0993 (inactive); in test [6] it was -0.0597 (inactive).
Turning to `COCCOC(=O)N1C(=O)[C@@]2(c3cc(C#Cc4ccc(OC)cc4)ccc31)[C@H](C(=O)Nc1nc3ccccc3s1)[C@H]1C(=O)O[C@H](c3ccccc3)[C@H](c3ccccc3)N1[C@@H]2c1ccc(OCCO)cc1`, the figures for the composite z-score in test [1] and in test [2] were 0.127 (inactive) and 0.623, respectively. Further, the z-score was -1.69 in test [3], 2.34 (inactive) in test [4], 0.0676 (inactive) in test [5] and 0.0745 (inactive) in test [6].
On to `COC(=O)[C@@]1(Cc2ccccc2)[C@H]2c3cc(C(=O)N(C)C)n(CCN4CNCC4=O)c3C[C@H]2CN1C(=O)c1ccccc1`, for which the composite z-score in test [1] was 0.858 (inactive); in test [2], 1.01. The z-score was -0.17 in test [3], -2.94 (inactive) in test [4], -0.232 (inactive) in test [5] and -0.33 (inactive) in test [6].
As to `C=CCN1Cc2ccccc2[C@H]2OC(c3ccc(OCCCO)cc3)=N[C@@]2(CC=C)C1=O`, the values for the composite z-score in test [1] and in test [2] were 0.808 (inactive) and 0.746, respectively. For the same molecule, the z-score in test [3] was -2.15; in test [4] it was -3.06 (inactive); in test [5], -0.39 (inactive); in test [6], -0.0236 (inactive).
For `Cc1ccc(S[C@]2(C(=O)NCCCN(C)C)CC(=O)N(C3CCCCC3)[C@@H]2c2ccc(CO)cc2)cc1`, the composite z-score in test [1] was 0.332 (inactive); in test [2], 0.0388. For the same molecule, the z-score in test [3] was -1.54; in test [4], -1.9 (inactive); in test [5], 0.487 (inactive); in test [6] it was 0.866 (inactive).
For `O=C1O[C@@H](c2ccccc2)[C@@H](c2ccccc2)N2[C@@H](c3ccc(OCCO)cc3)[C@]3(C(=O)Nc4ccccc43)[C@@H](C(=O)O)[C@H]12`, the composite z-score is 0.442 (inactive) in test [1] and -0.105 in test [2]. In addition, the z-score in test [3] is -1.29; in test [4] it was -6.16 (inactive); in test [5], -0.33 (inactive); in test [6], -0.413 (inactive).
Turning to `C=C(C(=O)CC[C@@H](OC(C)=O)c1ccc(CO)o1)C(C)C`, the composite z-score was 0.164 (inactive) in test [1] and 0.656 in test [2]. Moreover, the z-score is -0.14 in test [3], -4.08 (inactive) in test [4], 0.257 (inactive) in test [5] and 0.636 (inactive) in test [6].
Regarding `CC(C)N1C(=O)c2ccccc2[C@@H](C(=O)NC2CC2)[C@@H]1c1ccc(CO)cc1`, the composite z-score in test [1] was 0.11 (inactive); in test [2], 0.461. In addition, the z-score in test [3] is 0.314; in test [4], -2.99 (inactive); in test [5] it was -0.0392 (inactive); in test [6] it was -0.0337 (inactive).
As for `CCOC(=O)C[C@H]1[C@H](OC(=O)c2ccccc2-c2ccccc2)[C@@H](NC(=O)c2ccc(-c3ccccc3)cc2)c2cc(OCCCO)ccc2N1C(=O)c1ccc2ccccc2n1`, the composite z-score was -0.07 (inactive) in test [1] and 0.421 in test [2]. The z-score in test [3] was -0.557; in test [4] it was -1.48 (inactive); in test [5] it was -0.145 (inactive); in test [6], -0.0265 (inactive).
For the molecule `COCCOC(=O)N1C(=O)[C@@]2(c3cc(C#CC4=CCCCC4)ccc31)[C@H](c1ccccc1OCCO)N1[C@H](c3ccccc3)[C@H](c3ccccc3)OC(=O)[C@H]1[C@@H]2C(=O)N1CCCCCCC1`, the composite z-score in test [1] is 0.549 (inactive); in test [2] it was 0.688. Besides, the z-score in test [3] was -2.05; in test [4] it was 4.13 (inactive); in test [5], 0.234 (inactive); in test [6], 0.347 (inactive).
With `C[C@@H]1NC(=O)[C@@]23C(=O)N[C@@H](Cc4ccccc4)C2[C@H](C)[C@@]2(C)O[C@H]2C3/C=C/C/C=C\CNC(=O)[C@@H]2CCCN2C1=O` (some centres undefined), the composite z-score in test [1] was -0.85 (inactive); in test [2], -0.103. Moreover, the z-score in test [3] is 0.934; in test [4], -3.68 (inactive); in test [5] it was -0.0354 (inactive); in test [6] it was 0.186 (inactive).
In the case of `O=C(N1CCCCC1)[C@@]1(CCS(=O)(=O)c2ccccc2)COC(c2ccc(OCCCO)cc2)=N1`, the composite z-score in test [1] is 1.16 (inactive); in test [2], 0.809. For the same molecule, the z-score was -2 in test [3], -5.2 (inactive) in test [4], -0.0331 (inactive) in test [5] and -0.187 (inactive) in test [6].
On to `C=CCC(OC(C)=O)[C@@H]1[C@@H](N(Cc2cccc3ccccc23)C(=O)Cc2ccc(OC)cc2)c2cc(OCCCO)ccc2N1C(=O)c1ccc2ccccc2n1` (some centres undefined), for which the results for the composite z-score in test [1] and in test [2] were 1.24 (inactive) and -0.248, respectively. Moreover, the z-score in test [3] is -2.54; in test [4], -2.7 (inactive); in test [5], -2.34 (inactive); in test [6], -1.44 (inactive).
`CCCCCCCCCCC(O)C1C=CC2C(=O)N(C)C(=O)C2N1Nc1ccc([N+](=O)[O-])cc1[N+](=O)[O-]` (centres undefined): the composite z-score in test [1] is -0.0993 (inactive); in test [2] it was 0.464. In addition, the z-score was 0.625 in test [3], -3.99 (inactive) in test [4], 0.496 (inactive) in test [5] and -0.12 (inactive) in test [6].
